Screening data: PubChem BioAssay, Broad Institute
U2OS ROS induce – ROS inducers in U2OS cancer cells, primary screen, cell-based, H2DCF-DA fluorescence; AID 624156, 2012; ROS induction (% of piperlongumine), % at 10 µM; hit rate 2% among 46,000; U2OS ROS induction; in the data active = ROS induction above about 79%, passing the limit was not always enough; inconclusive = no clear call, values can overlap the other calls
PD-1 reverse act – activators reversing PD-1 mediated T-cell inhibition, primary screen, luminescence, primary human CD4 T cells, PD-L1 beads; CellTiter-Glo 96 h; activation, % (test concentration not listed); 29,000 tested, under 10 active; AID 2316, 2010; call rule not given here
NOMO-1 viab – NOMO-1 AML cell viability reduction, primary screen, STK33 inhibitor project, CellTiter-Glo luminescence | inhibition, % (no concentration beside the values) | hit rate 7.5% among 37,000 | NOMO-1 AML viability, 72 h; in the data active = inhibition above about 80%; inconclusive = no clear call, values can overlap the other calls
Hits are given with their value; 0 = inactive; ? = inconclusive; - = not tested or not shown. The sample as a whole holds a higher share of hits than the screen did.

SMILES	U2OS ROS induce	PD-1 reverse act	NOMO-1 viab
Cc1ccc(N/C(N)=N/c2nc(C)cc(=O)[nH]2)c(C)c1	0	-	-
CCNC(=S)N1N=C2c3ccccc3CCC2C1c1ccc(F)cc1 (centres undefined)	101	0	113
C[C@@H]1CN([C@@H](C)CO)C(=O)c2cc(NC(=O)Cc3ccccc3)ccc2O[C@H]1CN(C)Cc1ccccc1	0	0	0
Cc1ccc(S(=O)(=O)Nc2cccc3c2O[C@@H](CN(C)Cc2ccc(C(F)(F)F)cc2)[C@@H](C)CN([C@H](C)CO)C3=O)cc1	0	0	90
COC(=O)CSc1nnc(-c2sc3ccccc3c2Cl)n1-c1ccc(OC)cc1	?	0	84.9
CC(N=C1CCCc2ccccc2N1)C(=O)O (centres undefined)	0	-	-
C[C@@H]1CCCCO[C@H](CN(C)C)[C@@H](C)CN([C@H](C)CO)C(=O)c2cc(NC(=O)Nc3ccc(C(F)(F)F)cc3)ccc2O1	0	0	0
COC(=O)COc1cccc(NC(=O)c2ccccc2-c2ccccc2C(=O)O)c1	0	0	0
COc1ccc(OC)c(NC(=O)C2=C(C)NC(=S)NC2c2ccc(OC)cc2OC)c1 (centres undefined)	?	0	0
C[C@H]1CN([C@@H](C)CO)C(=O)Cc2cc(NC(=O)C3CCCCC3)ccc2O[C@H]1CN(C)Cc1ccc(Oc2ccccc2)cc1	0	0	0
COC(=O)c1cc(C2CC2)[nH]n1	0	-	-
C[C@H](CO)N1C[C@H](C)[C@H](CN(C)CC2CCCCC2)Oc2ccc(NC(=O)Nc3ccc(F)cc3)cc2C1=O	0	-	0
Cc1cc(Sc2nnc(/N=C/N(C)C)s2)c2ccccc2n1	192	-	-
C[C@@H]1CN([C@@H](C)CO)C(=O)c2cc(NC(=O)Nc3ccc(F)cc3)ccc2O[C@H]1CN(C)Cc1ccc(-c2ccccc2)cc1	0	-	128.3
CC[N+](C)(CC)Cc1cc2ccccc2c2c1COC2	0	-	-
CCCCC(CC)CSc1nc2ncccc2[nH]1 (centres undefined)	0	-	-
Cc1cc[n+](Cc2ccccn2)c(N)c1	0	0	0
COc1cccc(-c2cc(=O)c3ccccc3o2)c1N	0	0	0
O=C(CSc1ccc(Cl)cc1)Nc1cscc1S(=O)(=O)c1ccc(Cl)cc1	0	0	0
C[C@H](CO)N1C[C@H](C)[C@H](CN(C)C(=O)Nc2ccc(F)cc2)Oc2c(NC(=O)CCCCCC(=O)Nc3ccccc3N)cccc2C1=O	0	0	0
C=CCNC(=O)[C@@H]1[C@H]2C(=O)O[C@H](c3ccccc3)[C@H](c3ccccc3)N2[C@H](c2ccc(O)cc2)[C@@]12C(=O)Nc1ccc(C#CC3(O)CCCCCC3)cc12	0	-	-
Clc1cccc(Cc2cn3cc(-c4ccccc4)nc3s2)c1	0	-	-
NC(N)=Nc1nc(-c2ccc(-c3ccccc3)cc2)cs1	0	0	115
Cc1ccc(S(=O)(=O)CCSc2sc(C#N)c3c2C(=O)CC(C)(C)C3)cc1	125	0	94
C[C@@H]1O[C@@H](O[C@@H]2[C@@H](O)[C@H](O[C@@H]3[C@@H](O)[C@H](C)O[C@@H](O[C@H]4[C@H](O[C@H]5CC[C@@]6(C)C(CC[C@]7(C)C6CC=C6[C@@H]8CC(C)(C)CC[C@]8(C(=O)O)CC[C@]67C)[C@]5(C)CO)OC[C@H](O)[C@@H]4O)[C@@H]3O)O[C@H](CO)[C@H]2O[C@@H]2O[C@H](CO)[C@@H](O[C@@H]3OC[C@@H](O)[C@H](O)[C@H]3O)[C@H](O)[C@H]2O)[C@H](O)[C@H](O)[C@H]1O (some centres undefined)	0	0	114.2
SMILES	U2OS ROS induce	PD-1 reverse act	NOMO-1 viab
CCOC(=O)c1cc(S(=O)(=O)NC(C)CC)cn1C (centres undefined)	0	-	-
NCCCN(Cc1ccco1)C1CCCC1	0	0	106
CCCCC[C@H](O)/C=C/[C@H]1C=CC(=O)[C@@H]1C/C=C\CCCC(=O)O	0	0	0
C[C@@H]1CCCCO[C@@H](CN(C)C(=O)Nc2cccc3ccccc23)[C@@H](C)CN([C@H](C)CO)C(=O)c2cc(NC(=O)NC3CCCCC3)ccc2O1	0	0	0
C[C@@H]1CN([C@H](C)CO)C(=O)c2cccc(NC(=O)Nc3ccc4c(c3)OCO4)c2O[C@H]1CN(C)Cc1ccc(C(=O)Nc2ccccc2N)cc1	0	0	127
Nc1ccc(OCC(O)C[n+]2ccccc2)cc1 (centres undefined)	0	0	0
O=C(CSc1n[nH]c(-c2ccco2)n1)N1c2ccccc2Sc2ccccc21	-	-	0
C[C@H](CO)N1C[C@H](C)[C@H](CN(C)Cc2ccccc2)Oc2ccc(NC(=O)Nc3ccccc3)cc2C1=O	0	0	0
C=C1CC[C@@H]2[C@](C)(CO[C@@H]3O[C@H](CO)[C@@H](O)[C@H](O)[C@H]3O)CCC[C@@]2(C)[C@@H]1CCC1=CCOC1=O	0	0	0
Cc1cc(OCc2ccc(Br)cc2)nc(-c2ccccc2O)n1	0	0	0
Cc1cccc(NC(=O)CSC2=C(C#N)C(c3ccco3)C3=C(CCCC3=O)N2)c1 (centres undefined)	0	-	-
CCOC(=O)c1cnc2c(c(C)nn2C)c1Sc1nnc(SC)s1	?	0	125
CC(C)(C)C(=O)Nc1nnc(SCc2ccc(Cl)cc2Cl)s1	0	-	-
CC(C)C1=CCC(C)/C(=C\c2ccc(Cl)cc2)C1=O (centres undefined)	0	0	0
C[C@@H]1CN([C@H](C)CO)C(=O)Cc2cc(NC(=O)C3CC3)ccc2O[C@@H]1CN(C)Cc1ccc(Cl)c(Cl)c1	163.8	0	0
